Only a part of the results of these assays is listed, not drawn at random. A value given as a limit tells only on which side of the number the result lay.

This assay deals with T1, Protein RecA (Mycobacterium tuberculosis) (UniProt P9WHJ3).
T1 sequence (whole entry): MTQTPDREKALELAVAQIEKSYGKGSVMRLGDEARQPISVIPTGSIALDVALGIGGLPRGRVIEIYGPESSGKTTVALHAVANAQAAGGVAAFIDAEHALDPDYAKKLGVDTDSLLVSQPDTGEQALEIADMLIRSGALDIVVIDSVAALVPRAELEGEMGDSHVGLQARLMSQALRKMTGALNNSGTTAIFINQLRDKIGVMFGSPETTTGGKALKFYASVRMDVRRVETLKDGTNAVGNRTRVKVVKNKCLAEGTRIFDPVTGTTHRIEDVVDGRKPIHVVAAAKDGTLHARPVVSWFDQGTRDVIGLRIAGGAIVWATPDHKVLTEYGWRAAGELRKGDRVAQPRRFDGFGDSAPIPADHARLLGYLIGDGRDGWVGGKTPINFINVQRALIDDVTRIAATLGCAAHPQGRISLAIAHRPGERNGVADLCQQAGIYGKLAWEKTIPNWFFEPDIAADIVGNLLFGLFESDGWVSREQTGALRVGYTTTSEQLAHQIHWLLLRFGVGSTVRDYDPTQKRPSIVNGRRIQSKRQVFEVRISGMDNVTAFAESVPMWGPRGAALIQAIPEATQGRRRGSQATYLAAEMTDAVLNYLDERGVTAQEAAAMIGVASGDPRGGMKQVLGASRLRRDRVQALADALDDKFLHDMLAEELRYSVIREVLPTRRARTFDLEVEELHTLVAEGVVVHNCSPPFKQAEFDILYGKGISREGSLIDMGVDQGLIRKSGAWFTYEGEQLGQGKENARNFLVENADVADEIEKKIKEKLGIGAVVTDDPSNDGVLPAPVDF
Description: M. tuberculosis H37Rv growth inhibition, dose response, strain H37Rv (AID 489010).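 Also: whole Mycobacterium tuberculosis cells grown in culture and not purified RecA protein.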 It counts as functional.
Consider `CC(NC(=O)COC(=O)c1cc(NS(=O)(=O)c2ccc(Cl)c([N+](=O)[O-])c2)ccc1O)C1CC2CCC1C2` (stereo not drawn), for which the IC90 (commonly the concentration needed for an effect of 90%) was > 100 µM (active).
Next, `CCN(CC)CCNC(=O)c1ccc2c(c1NCCO)C(=O)c1ccccc1C2=O`: > 100 µM (active); `Cc1ccc(C(=O)Oc2ccc([N+](=O)[O-])cc2)cc1S(=O)(=O)N1CCCCCC1`: > 100 µM (active); `Cc1ccccc1-n1ncc2c([N+](=O)[O-])cc([N+](=O)[O-])cc21`: 2.16 µM (active).
As for `Cn1nc(-c2ccccn2)nc2c(=O)n(C)c(=O)nc1-2`, the IC90 is 22.3 µM (active).
For `O=C(OCn1ncc(Cl)c(Cl)c1=O)c1ccccc1Cl` the value was > 100 µM (active); for `Cc1sc2ncnc(Sc3nnnn3-c3ccccc3)c2c1C`, > 100 µM (active).
Take `Cc1ccc(Sc2ccc(NC(=O)CCl)cc2)cc1C`: the IC90 was 52.4 µM (active).
As to `CCC(C)[C@@H](NC(=O)OC(C)(C)C)c1nnc(S(=O)(=O)Cc2cccc(C)c2)o1` (stereo partly drawn), the IC90 was > 100 µM (active).
Turning to `CCCCCCCCCCn1c2c(c(=N)c3c1CCC3)CCC2`, the IC90 was 3.39 µM (active).
For `Cc1[nH]n(-c2ccccc2)c(=O)c1C(c1cccc([N+](=O)[O-])c1)c1c(C)[nH]n(-c2ccccc2)c1=O`, the IC90 is > 100 µM (active).
As for `C/C(=N\NC(=O)c1ccncc1)c1cc2ccccc2oc1=O`, the IC90 was 0.43 µM (active).
On to `CC1=NNC(=O)C1Cc1c(Cl)cccc1Cl` (stereo not drawn), for which the IC90 is > 100 µM (active).
Consider `Cc1oc2c(c1C(=O)N1CCOCC1)C(=O)c1ccccc1C2=O`, for which the IC90 is 35.2 µM (active).
On to `Cc1oc2c(c1C(=O)NCc1cccnc1)C(=O)c1ccccc1C2=O`, for which the IC90 was < 0.2 µM (active).
Next, `Cc1ccc(C(=O)OCn2ncc(Cl)c(Cl)c2=O)cc1`: > 100 µM (active); `O=C(OCn1ncc(Cl)c(Cl)c1=O)c1cccc(C(F)(F)F)c1`: > 100 µM (active).
In the case of `COc1cc(NCCCCCCCN)c2ncccc2c1`, the IC90 was 57.8 µM (active).
`CC(=O)n1cc(N(C(=O)CCl)c2ccc([N+](=O)[O-])cc2)c2ccccc21`: the IC90 was 8.94 µM (active).
Next, `COc1cc2c(cc1OC)C(c1cc(Br)ccc1F)N(C(=O)CCl)CC2` (stereo not drawn): 12.1 µM (active).
With `Cc1ccc(CS(=O)(=O)c2ncc(Cl)c(C(=O)Nc3nnc(C(C)C)s3)n2)cc1`, the IC90 was > 100 µM (active).
As to `COc1ccc2nc(C)cc(Sc3nc4ccccc4s3)c2c1`, the IC90 was > 100 µM (active).
Next, `Cc1cccc(Cn2nnc3c2C(=O)c2ccccc2C3=O)c1`: 52.6 µM (active).
For `COc1ccc(C(=O)c2c(C(F)(F)F)oc3c2C(=O)c2ccccc2C3=O)cc1OC`, the IC90 was 13.8 µM (active).
In the case of `CCn1nc(/C=C/c2ccccc2)nc2c(=O)n(C)c(=O)nc1-2`, the IC90 was 15.4 µM (active).
Turning to `COc1ccc(N(C(=O)CCl)C(C(=O)NCCc2ccccc2)c2cccs2)cc1` (stereo not drawn), the IC90 is 22.9 µM (active).
For `Cc1ccc(Sc2ccc(NC(=O)CCl)cc2)c(C)c1`, the IC90 is 66.3 µM (active).
Consider `Cn1nc(-c2ccc(Cl)cc2)nc2c(=O)n(C)c(=O)nc1-2`, for which the IC90 was 20 µM (active).
Turning to `CN(C1=C(NC(=O)c2ccccc2)C(=O)c2ccccc2C1=O)C1CCS(=O)(=O)C1` (stereo not drawn), the IC90 was > 100 µM (active).
Turning to `O=C(CCl)Nc1cn(-c2ccccc2)nc1-c1ccc(F)cc1`, the IC90 was 49.8 µM (active).
Take `COC(=O)c1sc(-c2ccc(Cl)cc2)cc1NC(=O)/C=C/C(=O)O`: the IC90 is > 100 µM (active).
In the case of `Cc1ccc(-n2nnc3c(SCC(=O)NCC4CCCO4)ncnc32)cc1` (stereo not drawn), the IC90 was > 100 µM (active).
Consider `C=CCOc1ccccc1CN(C(=O)CCl)c1ccc2c(c1)OCO2`, for which the IC90 is 8.42 µM (active).

For the origin of these results see ChEMBL document CHEMBL1201862, “PubChem BioAssay data set” (2004).
